Molecules are shown by their SMILES. This is part of a sample that, as a whole, favours compounds with a hit. Of some 83,000 tested, about 20% had one in any assay.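 Activity criterion: percent growth below 10, measured after cells in 96-well plates were exposed to a single compound concentration for 48 hours.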 Values without a mark were called inactive. The source made the active and inactive calls.

The experiment deals with PC-3 prostate. The experiment can be described thus: NCI-60 one-dose screen, 48 h (100 = growth as untreated, 0 = no growth, -100 = all killed). The note with it: 10 µM unless noted. Here is the method: Growth inhibition of the PC-3 human tumor cell line is measured as a screen for anti-cancer activity. Cells are grown in 96 well plates and exposed to the test compound for 48 hours. Compounds are tested at a single concentration, which is 10^-5 M for most compounds. The reported endpoint is percent growth (GI% or GIPRCNT), where numbers from 0 - 100% represent growth inhibition, and numbers from -100% - 0 represent cell death. For example, a value of 40 represents 60% growth inhibition. A value of 0 means no net growth occurred over the course of the experiment. A value of -40 indicates 40% of cells at the beginning of the experiment died by the end of the experiment. A value of -100 means all cells are dead at the end of the experiment.
NCI-60 Human Tumor Cell Lines Screen was performed using the standard one-dose NCI protocol, which is described in more detail at https://dtp.cancer.gov/discovery_development/nci-60/default.htm.
Compounds with GIPRCNT values below 10 were considered active. Activity score was based on GIPRCNT using the following formula: […]
Score is 0 for GIPRCNT values of 100 or above, 50 for GIPRCNT values of 0, and 100 for GIPRCNT values of -100.
Turning to `Cc1cc2nc3ccc(N=Nc4ccc(N(C)C)cc4)cc3n(-c3ccccc3)c-2cc1=N`, the growth is -72.3% (active).
For the compound `CCCCCCn1c(-c2ccc(C(=O)O/N=C(\N)c3ccc4c(c3)OCO4)cc2)nc(-c2ccccc2)c1-c1ccccc1`, the growth is 23.2%.
Regarding `Cc1onc2c(-c3ccccc3)n[nH]c(=O)c12`, the growth is 90.5%.
As for `O=C(/C=C/c1cccc2ccccc12)c1ccc(NC(=O)c2ccccc2CN2C(=O)c3ccccc3C2=O)cc1`, the growth is 74%.
For `Oc1ccc(-c2nc3ccc4[nH]ncc4c3c3c2CCCC3)c2cccnc12` the value was 7.83% (active); for `O=C(CSc1nc2ccccc2[nH]1)Nc1cccc(Cl)c1`, 99.3%; for `O=C1CN(CCN2CC(=O)N(Cc3ccccc3)C(=O)C2)CC(=O)N1Cc1ccccc1`, 93.9%.
For `COc1cccc(OC)c1C(=O)N[C@@H]1C(=O)N2[C@@H]1SC(C)(C)[C@@H]2C(=O)O` the value was 86.3%; for `O=C(Nc1ccc(Br)cc1F)c1cc(Br)ccc1O`, 11.9%; for `COc1cc2cc(Oc3ccc(NC(=O)Nc4cc(C(F)(F)F)cc(C(F)(F)F)c4)cc3)c(C)nc2cc1OCCN1CCOCC1`, 10.5%.
The figure for `C=C(C)[C@@H]1CC[C@]2(N=C=O)CC[C@]3(C)[C@H](CC[C@@H]4[C@@]5(C)Cc6c([nH]c7ccccc67)C(C)(C)[C@@H]5CC[C@]43C)[C@@H]12` is 40.3%.
Consider `COC(=O)/C=C1\S/C(=N\Nc2ccc([N+](=O)[O-])cc2[N+](=O)[O-])N(C2CCCCC2)C1=O`, for which the growth is 18.4%.
The figure for `Cn1cc(-c2cc3ncnc(Nc4ccc(CC(=O)Nc5cc(C(C)(C)C)on5)cc4)c3s2)cn1` is 47%.
For `COc1cc(CCCO)c(OC)c(OC)c1OC` the value was 106%.
`CCCCCCCCCCCCCCCCCCOc1ccc(CC(=O)OCC[N+]2(C)CCCCC2)cc1`: the growth is 92.2%.
The figure for `CCN(CC)CCNc1nc2ccccc2c2c(=O)c3cc(Cl)ccc3sc12` is 56.7%; for `CCOC(=O)Cn1c(=O)c2c(c3ccccc3n2C)n2nnc(-c3ccccc3)c12` it is 103%.
The figure for `Cc1cccc2c(=O)c3c(sc12)c(NCc1ccccc1)nc1ccccc13` is 89.1%.
As to `O=C1CCC/C=C\C[C@H]2C=CC(=O)/C2=C/C[C@H](CCc2cccc(C(F)(F)F)c2)O1`, the growth is -20.7% (active).
For `COc1ccc(C(=O)COC(=O)[C@H](C[Se][Se]C[C@H](NC(=O)c2ccc(Br)cc2F)C(=O)OCC(=O)c2ccc(OC)cc2)NC(=O)c2ccc(Br)cc2F)cc1` the value was -63.8% (active); for `CC1Cc2c(ncn3c(-c4ccc(F)cc4)nnc23)N(C)c2ccccc21` (stereo not given), 63%.
For `Cc1ccc2c(-c3cc(-c4ccccc4)nc(N)c3C#N)cc(=O)oc2c1` the value was 89.2%; for `CCOC(=O)NCCc1ccccc1`, 101%.
Regarding `O=C(Cc1ccc2c(c1)OCCO2)Nc1nc2ccc(F)cc2s1`, the growth was 93.2%.
As to `CNCCCNc1nc2ccccc2c2c(=O)c3cc(OC)ccc3sc12`, the growth is 68.8%.
For `COc1ccc(-c2[nH]c3ccc(OC)cc3c2/C=C(\C#N)S(=O)(=O)c2ccccc2)cc1` the value was 24.8%; for `COc1nc2ccccc2cc1-c1nc2c(cnn2-c2ccc(Br)cc2)c(=O)[nH]1`, 13.6%.
The figure for `CC(=O)OC[C@H]1OC(Sc2sc(C(=O)c3ccc(Cl)cc3)c(N)c2-c2nc3ccccc3s2)[C@H](OC(C)=O)[C@@H](OC(C)=O)[C@@H]1OC(C)=O` (stereo not given in full) is 83.4%; for `COc1ccc(-n2c(N)c(-c3nc4ccccc4[nH]3)cc(C#N)c2=O)cc1` it is 85.4%; for `O=CN(SSN(C=O)C1CCCCC1)C1CCCCC1` it is 103%.
The figure for `COc1ccc([C@H]2c3cc(OC)c(OC)cc3C=C(C=O)C2CO)cc1OC` (stereo not given in full) is 29%.
With `CN1CCN(c2ccc(-c3cc4c(Nc5ccc(F)c(Cl)c5)ncnn4c3)cn2)CC1`, the growth is 94.2%.
`CC(C)c1cc(C(C)C)c(S(=O)(=O)Oc2ccc(NC(=O)c3ccc(Cl)cc3)cc2)c(C(C)C)c1`: the growth is 14%.
For `Cc1ccc(C(=O)NN2C(=O)CSC2c2cccc([N+](=O)[O-])c2)cn1` (stereo not given) the value was 86.6%; for `COc1ccc2c(c1)nc(NNC(=O)c1cnccn1)c1cccn12`, 39.4%; for `Oc1ccc(Cl)cc1Cc1cc(Cl)cc(Cl)c1O`, -0.0941% (active).
For `c1ccc(OCc2nnc(-c3ccc(Oc4ccccc4)cc3)o2)cc1` the value was 78.9%; for `Cc1nc2ccccc2n1CC1C(=O)NC(=O)NC1=O`, 103%; for `O=c1[nH][n+](-c2ccc(Br)cc2)no1`, 70.7%.
Turning to `CCCCCCCCCCCCCCCCCC1OCC(COC(=O)O[C@]2(CC)C(=O)OCc3c2cc2n(c3=O)Cc3cc4ccccc4nc3-2)O1` (stereo not given in full), the growth was 77.8%.
